Data from PubChem BioAssay AID1347172 (National Center for Advancing Translational Sciences (NCATS), 2019).
Inconclusive results are not listed. Entries that show only a call come without a potency. Calls of active or inactive are those of the source. Calls come from the whole dose curve; as a rule, active = well fitted inhibition curve with a large enough effect; inconclusive = small, poorly fitted or top-dose-only effect; inactive = flat fitted curve, though single readings scatter.

assay: Secondary qRT-PCR qHTS assay for selected Zika virus inhibitors; conditions: Vero cells ZIKV infection, NS5 RNA qRT-PCR, 24 h; series mostly up to 32.6 µM
From the text: Assay Submitters (PI): Avindra Nath, Ph.D., National Institute of Neurological Disorders and Stroke (NINDS), Bethesda, MD Radhakrishnan Padmanabhan, Ph.D., Georgetown University (GU), Washington D.C. Zika Virus causes congenital defects, including microcephaly and is associated with Guillain-Barre syndrome, eningoencephalitis and myelitis in infected adult. […] Using a target-based approach, we hope to establish a screening paradigm to uncover novel, cell-active NS2B-NS3 protease (Zika Virus) specific inhibitors from NCATS' collection of small molecules using qHTS. […] Four assay panel was created to identify potential Zika Virus inhibitors. Namely, (1) GU unlinked NS2B-NS3 AMC tagged protease qHTS, (2) GU unlinked NS2B-NS3 Rhodamine tagged protease qHTS, (3) NINDS linked NS2B-NS3 AMC tagged protease qHTS, (4) NINDS linked NS2B-NS3 Rhodamine tagged protease qHTS. Inhibitors of the Zika virus primary screens are confirmed using qRT-PCR secondary assays, qRT-PCR mCherry orthogonal assay, and qRT-PCR viability counterscreen. Early Translation Branch (ETB) National Center for Advancing Translational Sciences (NCATS), Rockville, MD National Institute of Health (NIH), Bethesda, Maryland
384-well ZIKV qRT-PCR Assay: Vero cells were treated with the indicated compounds at different concentrations, infected with ZIKV (MOI=1) and incubated at 37 degrees C for 3 hours to permit virus invasion. After 3 hr, supernatant was removed, and cells were washed once to remove extracellular virus. After a further 21 hr incubation, infected cells were washed three times with cold PBS (4 degrees C). Plates were then process using the TaqmanGene Expression Cells-to-Ct Kit (ThermoFisher Scientific) following the manufactures protocol. Primers directed to the NS5 sequence (F-[…]; R-GCTCGGCCAATCAGTTCA) along with Taqman probe (FAM-[…]-BHQ; Biosearch Technologies) were used to quantify drug inhibition of viral load. Reactions were run at initial 95 degrees C for 10 min, then 40 cycles of 95 degrees C for 20 sec and 60 degrees C for 40 sec using a LightCycler 480 (Roche). Relative viral copy numbers were generated by normalizing to cells treated with vehicle.

SMILES | Potency
CC1CCN(C(c2ccc(F)cc2)c2ccc(C(C)C(=O)O)cc2-c2ccc(C(F)(F)F)cc2)CC1 (stereo not given) | 14.1 µM (active)
CC(=O)OC12CC(C)C(OC(=O)c3ccccc3)C1/C=C(/C)C(OC(=O)c1ccccc1)CC(=O)C(C)(C)/C=C/C(C)C2=O (stereo not given) | inactive
CCOc1c2c(c(OCC)c3ccccc13)C(=O)N(c1ccc(CC(=O)NS(=O)(=O)c3ccccc3)cc1)C2 | inactive
CC(=O)Nc1ccc([C@H](C)C(=O)Nc2ncc(C(C)C)s2)cc1 | inactive
CC(C)(Sc1ccc(CCN(CCCCC2CCCCC2)C(=O)NC2CCCCC2)cc1)C(=O)O | inactive
CC(Oc1ccccc1)C(=O)Nc1ccc(C(=O)OCc2cc(=O)n3nc(C4CC4)sc3n2)cc1 (stereo not given) | inactive
Cc1ccn(-c2ccc(-c3ncco3)cc2)c(=O)c1-c1ccc2nc(N)ncc2c1 | inactive
Oc1cc2ccccc2c2ccccc12 | 22.4 µM (active)
CC(C)C[C@H](C(=O)O)c1cc(-c2ccc(C(F)(F)F)cc2)cc(-c2ccc(C(F)(F)F)cc2)c1 | 12.6 µM (active)
O=S(=O)(Nc1cc(Cl)c(Oc2cnc3ccccc3c2)c(Cl)c1)c1ccc(Cl)cc1Cl | 22.4 µM (active)
COc1c(C)c2c(c(O)c1C/C=C(\C)CCC(=O)O)C(=O)OC2 | inactive
CC[C@H](C)[C@H]1O[C@]2(CC[C@@H]1C)C[C@@H]1C[C@@H](C/C=C(\C)[C@@H](O[C@H]3C[C@H](OC)[C@@H](O[C@H]4C[C@H](OC)[C@@H](O)[C@H](C)O4)[C@H](C)O3)[C@@H](C)/C=C/C=C3\CO[C@@H]4[C@H](O)C(C)=C[C@@H](C(=O)O1)[C@]34O)O2 | 3.98 µM (active)
CC(C)c1ccc2c(c1)c(SC(C)(C)C)c(CC(C)(C)C(=O)O)n2Cc1ccc(Cl)cc1 | 10 µM (active)
O=C(O)Cc1cccc(OCCCN(Cc2cccc(C(F)(F)F)c2Cl)CC(c2ccccc2)c2ccccc2)c1 | 14.1 µM (active)
N#Cc1ccc(N2N=C3c4ccc(C(=O)O)cc4CC[C@@H]3[C@@H]2C2CCCC2)cc1Cl | inactive
CC(C)c1cc(C(C)C)c(CC(=O)NS(=O)(=O)Oc2c(C(C)C)cccc2C(C)C)c(C(C)C)c1 | 10 µM (active)
CCCCCCCOc1cc2c(cc1/C(C)=C/c1ccc(C(=O)O)cc1)C(C)(C)CCS2(=O)=O | 14.1 µM (active)
CC1(C)CCC(C)(C)c2cc3c(cc21)Sc1ccccc1N=C3c1ccc(C(=O)O)cc1 | inactive
O=C1NC(=O)/C(=C/c2cccc(C(F)(F)F)c2)S1 | inactive
CN(C)[C@@H]1C(=O)C(C(N)=O)=C(O)[C@@]2(O)C(=O)C3=C(O)c4c(O)cccc4C[C@H]3C[C@@H]12 | inactive
CC1=C(C(=O)OCc2ccccc2)C(c2ccc(-c3ccccc3)cc2)NC(=O)N1CCCCCC(=O)O (stereo not given) | inactive
CN(Cc1ccc(C(=O)O)cc1)c1ccc(OCc2c(-c3c(Cl)cccc3Cl)noc2C2CC2)nc1C(F)(F)F | 14.1 µM (active)
COc1ccc(NS(=O)(=O)c2ccc(NS(=O)(=O)c3ccc4c(c3)OCCO4)cc2)cc1 | inactive
O=C(O)/C=C/c1ccc(-c2ccc(O)c(C34CC5CC(CC(C5)C3)C4)c2)cc1 | 10 µM (active)
Cc1ccc2[nH]c(=O)c(C3=NN(C(=O)CCC(=O)O)C(c4ccc(Br)cc4)C3)c(-c3ccccc3)c2c1 (stereo not given) | inactive
O=C(O)Cc1cc(I)c(Oc2ccc(O)c(I)c2)c(I)c1 | inactive
C=C1c2cccc(O)c2C(O)=C2C(=O)[C@]3(O)C(O)=C(C(N)=O)C(=O)[C@@H](N(C)C)[C@@H]3[C@@H](O)[C@H]12 | inactive
Cc1ccc([C@@H]2CC=C(C(=O)O)[C@H](c3ccc(C(C)(C)C)cc3)N2S(=O)(=O)c2ccc(C)cc2)cc1 | inactive
N#CC1C(=O)Nc2scc(-c3ccc(-c4ccccc4O)cc3)c2C1=O (stereo not given) | inactive
O=C(O)c1ccc(-n2nc(-c3ccccc3O)nc2-c2ccccc2O)cc1 | inactive
